Source: PubChem BioAssay
A1 inh: inhibitors of the anti-apoptotic protein A1, read as caspase activation; 330,000 tested, 0.066% active; MEF A1-2A-BIM cells, Caspase-Glo 3/7 luminescence, 3 h; percent of clofoctol response, vehicle zero; AID 2462; caspase activation, % (test concentration not listed);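 active means over half of replicate activation scores above 10%, or exactly half above 10 with the replicate mean above 10; inconclusive means replicate mean below 10 yet half the replicates above 10; inactive means over half of replicates below 10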
VLA-4 inh: inhibition in a human VLA-4 binding assay | P13612 | inhibition, % (about 7 µM as worked out from the volumes in the protocol) | VLA-4 expressing cells, ligand binding flow cytometry | 330,000 tested, 0.2% active; in the data active means inhibition above about 50%
Mot1-301 SUMO: inhibitors of SUMOylation pathway: yeast Mot1-301 growth rescue | AID 2716 | 320,000 tested, 1% active | growth rescue, % at 18.8 µM | S. cerevisiae Mot1-301 growth rescue, ATP luminescence, 38.5C; percent above DMSO median, 100 means doubled;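 active means every valid replicate shows activation above 250% relative to neutral control wells; inactive means the rest, any valid replicate at or below 250%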;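 further: OY570 slx delta 5 strain wells were the positive control but not used for scaling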
ALR inh: human ALR oxidase inhibition via reduced H2O2. P55789. purified ALR, DTT oxidation, H2O2 HRP-luminol luminescence. inhibition, % (test concentration not listed). 290,000 tested, 3.8% active. AID 485317;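 active means mean replicate inhibition above about 79%, with every replicate also reaching it, limit read from the data; inconclusive means only one of the two criteria met; inactive means mean below limit and not every replicate reaching it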
Efflux pump mplx: antifungal efflux pump inhibition, Nile Red retention; S. cerevisiae Candida pump triplex; inhibition, % at 10 µM; 330,000 tested, 0.44% active; AID 485275;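 active means plate passing quality check with inhibition over a set limit, or well fluorescence over plate mean plus 4 SD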;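 further: Nile Red retained in pooled yeast measured as flow cytometry median fluorescence; 0% = buffer negative control and 100% = Enniatin B positive control; higher means more Nile Red kept so more efflux inhibition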
AHR activator: activators of human aryl hydrocarbon receptor. P35869. AHR-responsive luciferase reporter cells, luminescence. activation, % at 5 µM. 320,000 tested, 2.5% active; in the data active means activation above about 47%;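 further: 0% = vehicle wells and 100% = reference agonist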
* hit, by the source's call; ? = inconclusive; . = not tested or not shown. Compounds with a hit are over-represented: about 7.2% of the library has one in this group of screens.

SMILES | A1 inh | VLA-4 inh | Mot1-301 SUMO | ALR inh | Efflux pump mplx | AHR activator
CCOC(=O)c1c(C)[nH]c(C(=O)COC(=O)c2cccnc2Cl)c1C | -1 | -12 | 32 | 4 | 0 | 4
c1csc(-c2cn3ccc4ccccc4c3n2)c1 | 0 | 4 | 89 | -17 | 0 | 57*
O=C(NCCCN1CCCC1=O)c1c(O)nc2ccccn2c1=O | -1 | 5 | 0 | -3 | 0 | 5
Cc1[nH]n2c(=O)cc(-c3ccc([N+](=O)[O-])cc3)nc2c1-c1ccccc1 | 1 | 6 | -11 | 89* | 0 | 1
COC(=O)c1[nH]c2ccccc2c1NS(=O)(=O)c1ccc(F)c(C)c1 | 1 | 4 | 9 | 18 | 0 | 7
COc1cccc(NC(=O)CN(c2ccc(C)cc2)S(=O)(=O)c2c(C)nn(C)c2C)c1 | 1 | 10 | 1 | -7 | 0 | 6
O=C(O)c1cc([N+](=O)[O-])ccc1NCc1cccnc1 | 0 | 12 | 2 | -10 | 0 | 0
COc1ccccc1-n1cc(-c2ccc(Br)cc2)[nH]c1=S | 0 | 12 | 0 | 1 | 0 | 78*
Cc1cc(C)n2nc(N)c(N=Nc3cccc(Cl)c3)c2n1 | -1 | 6 | 21 | -5 | 0 | 24
C[C@H](NC(=O)CCCOc1ccc(Cl)cc1Cl)c1nnc2ccccn12 | 0 | 11 | -1 | -1 | 0 | 0
O=C(COc1ccc(Cl)cc1)OCC(=O)c1ccc[nH]1 | 0 | 3 | 8 | -7 | 0 | 1
Cc1cc(Nc2ccc(Br)cc2F)n2nc(C)nc2n1 | 0 | -1 | -6 | -7 | 0 | 56*
CSc1ccccc1NC(=O)N1CCCC(C(=O)c2ccc3c(c2)OCO3)C1 (stereo not given) | 0 | 7 | -6 | -10 | 0 | 3
O=C(c1sc2ccccc2c1Cl)N1CCN(c2ccc(F)cc2)CC1 | -1 | 4 | 4 | -2 | 0 | 6
COc1ccc(S(=O)(=O)N2CCN(C(=O)c3cc4c(s3)CCC4)CC2)cc1 | -1 | -6 | 2 | -4 | 0 | 2
CN1/C(=C\C(=O)c2cccnc2)Sc2ccccc21 | 0 | -135 | 7 | -3 | 0 | 13
CCn1c(CSc2nnc(C)n2-c2ccccc2)nc2cc(S(=O)(=O)N(C)C)ccc21 | 3 | 25 | 70 | . | 0 | -2
COc1cccc(C(=O)/C=C2\Sc3ccccc3N2C)c1 | 1 | 2 | 1 | 11 | 0 | 58*
CNCC(O)CN(c1ccccc1)c1ccccc1 (stereo not given) | 1 | 3 | -4 | 99* | 0 | 0
Cn1c(NCc2cccs2)nc2ccccc21 | -6 | -3 | 2 | ? | 0 | 49*
CN(C)CCNC(=O)Cn1nc(C(F)F)cc1C1CC1 | 0 | -3 | 1 | 1 | 0 | 4
Cc1nc(C(=O)N2CCCC(Nc3ccc(C)c(C)c3)C2)cs1 (stereo not given) | 0 | 9 | 0 | 99* | 0 | .
COc1cc(OC)cc(C(=O)NCCSc2c[nH]c3ccccc23)c1 | -1 | 18 | . | 91* | 0 | 29
Cc1ccc(C2=NN=C(NC(=O)CSc3nc(C)cc(C)n3)SC2)cc1 | 0 | 0 | . | . | -2 | 37
COCC(=O)Nc1nc(-c2ccc([N+](=O)[O-])cc2)cs1 | -1 | 0 | 146 | 98* | 0 | -1
SMILES | A1 inh | VLA-4 inh | Mot1-301 SUMO | ALR inh | Efflux pump mplx | AHR activator
COc1cccc(C2/C(=C(\O)c3ccc4c(c3)OCCO4)C(=O)C(=O)N2CCN(C)C)c1 (stereo not given) | 0 | 1 | 352* | -1 | 0 | 2
Cc1ncsc1CCC(=O)N1CCCC(Nc2ccc(C(C)C)cc2)C1 (stereo not given) | 0 | 6 | -5 | 86* | -2 | 1
Cc1ccc(N=Nc2c(N)nn3c(C)cc(C)nc23)cc1 | 0 | -9 | 12 | 1 | 0 | 58*
COCc1cc(=O)n2[nH]cc(-c3ccccc3)c2n1 | 2 | 7 | 150 | 50 | 0 | 4
CCCCOc1ccc(CN2CCCCC2)cc1 | 2 | 1 | 7 | 0 | 0 | -1
Cc1cc(NCCCN2CCOCC2)n2c(nc3ccccc32)c1C#N | -1 | -7 | -6 | -10 | 0 | 73*
CCN(CC)CCNc1cc(C)c(C#N)c2nc3ccccc3n12 | 0 | -5 | 24 | -40 | 0 | 48*
Fc1ccccc1-c1cc2ncccc2cn1 | -10 | 3 | 19 | 3 | -1 | 67*
CCN(CC)c1ccc(C=Nc2ccc(N(C)C)cc2)c(O)c1 | -2 | -196 | 10 | 98* | 1 | 28
O=c1c2cc3c(cc2[nH]c(=S)n1C1CCN(Cc2ccccc2)CC1)OCO3 | 2 | 6 | 0 | 93* | 0 | 6
CCOc1ccc(-c2cc(N)n(S(=O)(=O)c3ccc(OC)c(OC)c3)n2)cc1 | -1 | 36 | 3 | -4 | 0 | 23
Cc1nc(C)c(-c2csc(Nc3ccc(O)cc3C)n2)s1 | -1 | -10 | 71 | 99* | 1 | -5
CC(C)c1cc(C(C)C)c(S(=O)(=O)NNC(=O)c2ccncc2)c(C(C)C)c1 | 0 | -3 | 294 | -3 | 0 | 5
COc1ccc(Sc2ccc(-c3nc4cnccn4c3NC3CCCCC3)cc2OC)cc1 | 0 | -19 | -6 | 2 | 0 | 2
Oc1ccc(Br)cc1-c1cc(-c2ccccc2Cl)[nH]n1 | -1 | 7 | -15 | -5 | 0 | 47
CN(C)c1ccc(CNc2ccc3c(c2)ncn3C(C)(C)C)cc1 | 1 | 4 | -4 | 93* | 0 | 1
CCC(C)NC(=O)CS(=O)(=O)Cc1nc(-c2cccc(OC)c2)oc1C (stereo not given) | -2 | -4 | -17 | 99* | 0 | 8
CC1CC(C)CN(C(=O)CCCn2c(=S)[nH]c3ccccc3c2=O)C1 (stereo not given) | 3 | 32 | 3 | 96* | 0 | 0
Cc1nc(N2CCN(c3ccccn3)CC2)c2c(C)c(C(=O)N3CCN(c4ccc(F)cc4)CC3)sc2n1 | -1 | 4 | 287 | 0 | 0.5* | 1
O=C(CO/N=C/c1ccccc1O)N1CCc2ccccc21 | -4 | 10 | . | -23 | 0 | 0
